# ± gives the standard deviation of the averaged measurements. The full data set covers some 6,200 targets. This sample favours those with the largest changes.
# Compound: Nc1ncnc2c1ncn2[C@@H]1O[C@H](COP(=O)(O)OP(=O)(O)NP(=O)(O)O)[C@@H](O)[C@H]1O [adenylyl imidodiphosphate]
# Experiment: NP40-soluble protein abundance relative to vehicle (solubility fold change) (ratio); higher = more soluble protein in presence of AMP-PNP
# Method in brief: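 Data come from three independent experiments in which Dounce-homogenised Jurkat crude lysate was treated at eight concentrations from 0.1 to 10 mM. Treatment ran 10 min at room temperature and then 3 min at 37 °C, after which 0.8% NP40 and benzonase were added for 60 min at 4 °C before ultracentrifugation. The supernatant underwent TMT labelling and LC-MS/MS, and vsn-normalised intensities were expressed as fold change against the detergent-processed vehicle in each replicate.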
# Sequence of UniProt Q6ZRI6 (Q6ZRI6 whole entry, one chain of several): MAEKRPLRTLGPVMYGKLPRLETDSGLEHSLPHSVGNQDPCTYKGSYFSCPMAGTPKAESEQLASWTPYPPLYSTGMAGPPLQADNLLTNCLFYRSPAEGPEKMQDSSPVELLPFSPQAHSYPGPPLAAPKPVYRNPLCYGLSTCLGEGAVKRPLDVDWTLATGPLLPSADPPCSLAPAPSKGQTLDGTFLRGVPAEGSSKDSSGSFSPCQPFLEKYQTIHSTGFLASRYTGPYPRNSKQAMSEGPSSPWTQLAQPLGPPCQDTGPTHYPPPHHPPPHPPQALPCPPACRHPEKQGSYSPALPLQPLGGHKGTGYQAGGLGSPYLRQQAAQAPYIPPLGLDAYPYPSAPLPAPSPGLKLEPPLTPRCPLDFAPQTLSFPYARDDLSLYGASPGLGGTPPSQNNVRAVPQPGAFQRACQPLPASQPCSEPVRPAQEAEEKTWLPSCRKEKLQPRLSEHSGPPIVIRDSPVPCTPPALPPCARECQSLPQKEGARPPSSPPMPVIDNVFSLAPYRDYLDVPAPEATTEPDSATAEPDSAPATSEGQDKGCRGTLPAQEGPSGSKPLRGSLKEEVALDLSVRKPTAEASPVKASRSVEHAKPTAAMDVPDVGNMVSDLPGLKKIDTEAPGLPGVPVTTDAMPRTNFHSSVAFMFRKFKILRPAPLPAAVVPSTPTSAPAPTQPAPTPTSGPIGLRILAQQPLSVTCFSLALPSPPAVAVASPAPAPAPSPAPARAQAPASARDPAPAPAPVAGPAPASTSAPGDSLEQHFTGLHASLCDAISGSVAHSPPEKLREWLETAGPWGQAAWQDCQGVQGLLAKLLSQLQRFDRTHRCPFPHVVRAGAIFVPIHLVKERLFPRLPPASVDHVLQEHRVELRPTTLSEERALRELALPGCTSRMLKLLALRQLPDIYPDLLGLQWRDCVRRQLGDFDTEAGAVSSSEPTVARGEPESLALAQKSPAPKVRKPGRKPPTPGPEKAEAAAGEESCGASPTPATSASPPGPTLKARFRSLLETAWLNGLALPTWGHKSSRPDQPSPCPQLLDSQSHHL
# Sequence of UniProt Q15738 (Q15738 whole entry): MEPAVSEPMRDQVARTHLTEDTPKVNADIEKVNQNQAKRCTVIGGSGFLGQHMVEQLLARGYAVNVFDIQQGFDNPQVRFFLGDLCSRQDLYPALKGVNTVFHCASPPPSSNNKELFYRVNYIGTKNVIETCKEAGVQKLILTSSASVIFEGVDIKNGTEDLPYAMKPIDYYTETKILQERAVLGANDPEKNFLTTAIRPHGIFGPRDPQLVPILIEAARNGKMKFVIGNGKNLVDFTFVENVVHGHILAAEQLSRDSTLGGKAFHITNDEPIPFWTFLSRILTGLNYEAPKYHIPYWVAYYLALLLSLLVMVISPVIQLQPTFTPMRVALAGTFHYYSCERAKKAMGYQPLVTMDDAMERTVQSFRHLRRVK
# Sequence of UniProt Q8N3X1 (Q8N3X1 whole entry): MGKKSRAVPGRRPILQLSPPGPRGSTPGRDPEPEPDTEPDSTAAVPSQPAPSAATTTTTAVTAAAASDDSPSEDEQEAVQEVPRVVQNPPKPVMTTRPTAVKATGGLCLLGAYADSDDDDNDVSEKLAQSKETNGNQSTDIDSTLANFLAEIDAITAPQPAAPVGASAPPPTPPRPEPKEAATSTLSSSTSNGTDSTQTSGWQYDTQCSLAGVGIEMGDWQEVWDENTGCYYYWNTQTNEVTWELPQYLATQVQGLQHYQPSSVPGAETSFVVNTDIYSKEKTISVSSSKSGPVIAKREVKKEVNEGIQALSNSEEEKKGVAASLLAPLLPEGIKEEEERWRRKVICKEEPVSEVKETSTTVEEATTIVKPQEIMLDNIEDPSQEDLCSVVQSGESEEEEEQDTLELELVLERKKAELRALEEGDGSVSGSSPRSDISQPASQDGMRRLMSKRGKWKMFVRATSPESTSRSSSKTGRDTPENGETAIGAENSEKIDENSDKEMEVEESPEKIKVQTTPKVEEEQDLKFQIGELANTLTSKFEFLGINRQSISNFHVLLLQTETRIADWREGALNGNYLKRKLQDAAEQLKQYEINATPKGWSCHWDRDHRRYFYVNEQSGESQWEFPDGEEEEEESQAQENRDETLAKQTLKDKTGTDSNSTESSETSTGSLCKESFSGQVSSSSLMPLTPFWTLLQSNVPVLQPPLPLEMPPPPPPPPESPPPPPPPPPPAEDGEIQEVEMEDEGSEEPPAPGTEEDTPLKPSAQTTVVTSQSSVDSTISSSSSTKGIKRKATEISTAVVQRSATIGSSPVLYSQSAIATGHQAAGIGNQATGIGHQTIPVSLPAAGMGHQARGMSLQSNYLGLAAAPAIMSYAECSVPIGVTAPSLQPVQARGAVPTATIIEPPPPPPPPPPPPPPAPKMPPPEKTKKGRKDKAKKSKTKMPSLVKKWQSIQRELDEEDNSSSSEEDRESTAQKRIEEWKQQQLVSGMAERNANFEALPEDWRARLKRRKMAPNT
# Sequence of UniProt Q15084 (Q15084 whole entry): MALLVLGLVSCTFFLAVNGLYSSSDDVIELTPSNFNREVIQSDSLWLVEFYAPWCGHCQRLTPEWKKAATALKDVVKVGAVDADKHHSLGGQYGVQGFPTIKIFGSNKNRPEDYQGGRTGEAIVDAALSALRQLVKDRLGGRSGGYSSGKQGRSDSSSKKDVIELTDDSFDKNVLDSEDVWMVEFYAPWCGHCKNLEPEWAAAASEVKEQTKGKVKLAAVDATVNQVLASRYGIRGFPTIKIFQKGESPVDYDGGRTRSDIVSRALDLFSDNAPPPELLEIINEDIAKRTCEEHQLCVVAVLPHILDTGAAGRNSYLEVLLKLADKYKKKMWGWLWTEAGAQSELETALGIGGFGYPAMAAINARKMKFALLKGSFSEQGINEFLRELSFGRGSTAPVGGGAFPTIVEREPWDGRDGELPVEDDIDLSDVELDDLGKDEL
# Sequence of UniProt Q8TEX9 (Q8TEX9 whole entry): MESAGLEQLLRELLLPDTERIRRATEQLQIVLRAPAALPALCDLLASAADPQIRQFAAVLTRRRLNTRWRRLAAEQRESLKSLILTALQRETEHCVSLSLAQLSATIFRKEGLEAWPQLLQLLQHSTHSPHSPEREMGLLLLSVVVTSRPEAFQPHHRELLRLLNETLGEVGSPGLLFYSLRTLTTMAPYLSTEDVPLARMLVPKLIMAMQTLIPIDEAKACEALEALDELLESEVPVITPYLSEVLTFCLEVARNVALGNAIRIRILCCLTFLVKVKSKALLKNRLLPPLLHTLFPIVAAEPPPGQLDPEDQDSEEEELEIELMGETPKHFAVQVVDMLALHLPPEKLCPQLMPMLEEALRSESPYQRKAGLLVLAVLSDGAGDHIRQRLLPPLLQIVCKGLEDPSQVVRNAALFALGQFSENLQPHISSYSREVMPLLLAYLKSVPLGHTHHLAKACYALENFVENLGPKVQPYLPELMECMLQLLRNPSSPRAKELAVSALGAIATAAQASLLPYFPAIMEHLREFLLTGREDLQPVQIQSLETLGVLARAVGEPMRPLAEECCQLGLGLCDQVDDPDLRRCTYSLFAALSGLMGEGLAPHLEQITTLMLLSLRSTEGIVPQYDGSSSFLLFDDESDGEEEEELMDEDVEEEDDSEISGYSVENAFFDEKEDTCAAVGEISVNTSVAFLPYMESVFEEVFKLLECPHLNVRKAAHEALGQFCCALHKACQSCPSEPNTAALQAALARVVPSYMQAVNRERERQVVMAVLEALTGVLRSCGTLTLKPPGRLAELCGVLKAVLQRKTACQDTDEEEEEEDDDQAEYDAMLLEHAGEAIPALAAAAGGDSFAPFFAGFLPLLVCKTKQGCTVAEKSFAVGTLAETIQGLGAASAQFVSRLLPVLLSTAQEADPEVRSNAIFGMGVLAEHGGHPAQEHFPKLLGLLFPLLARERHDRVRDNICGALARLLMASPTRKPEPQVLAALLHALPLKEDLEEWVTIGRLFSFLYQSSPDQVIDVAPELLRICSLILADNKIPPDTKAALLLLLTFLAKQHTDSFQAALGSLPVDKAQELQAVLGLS
# Sequence of UniProt Q6UN15 (Q6UN15 whole entry): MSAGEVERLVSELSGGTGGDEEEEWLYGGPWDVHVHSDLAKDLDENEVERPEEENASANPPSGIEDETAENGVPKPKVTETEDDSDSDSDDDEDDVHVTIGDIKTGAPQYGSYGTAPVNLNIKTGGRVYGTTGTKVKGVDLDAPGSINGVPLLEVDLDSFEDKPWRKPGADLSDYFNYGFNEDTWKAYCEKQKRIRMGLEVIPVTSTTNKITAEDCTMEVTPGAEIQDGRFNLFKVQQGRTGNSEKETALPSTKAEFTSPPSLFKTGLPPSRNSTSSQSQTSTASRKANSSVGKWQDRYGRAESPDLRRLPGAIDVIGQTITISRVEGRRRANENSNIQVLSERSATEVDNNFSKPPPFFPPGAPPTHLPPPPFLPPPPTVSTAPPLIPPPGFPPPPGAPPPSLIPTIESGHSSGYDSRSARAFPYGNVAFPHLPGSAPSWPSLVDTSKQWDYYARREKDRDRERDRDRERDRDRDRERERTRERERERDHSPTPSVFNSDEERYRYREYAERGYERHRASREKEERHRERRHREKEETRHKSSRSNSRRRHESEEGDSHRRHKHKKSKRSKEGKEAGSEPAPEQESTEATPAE
# Sequence of UniProt Q8NFV4 (Q8NFV4 whole entry): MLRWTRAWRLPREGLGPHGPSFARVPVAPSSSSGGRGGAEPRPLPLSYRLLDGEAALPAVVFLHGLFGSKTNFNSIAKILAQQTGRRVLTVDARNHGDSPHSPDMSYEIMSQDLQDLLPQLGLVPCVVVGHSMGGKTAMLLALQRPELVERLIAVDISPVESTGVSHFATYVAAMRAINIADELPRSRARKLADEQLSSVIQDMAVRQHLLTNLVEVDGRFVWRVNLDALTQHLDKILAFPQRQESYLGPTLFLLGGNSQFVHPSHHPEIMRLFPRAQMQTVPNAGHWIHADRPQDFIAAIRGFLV
# Sequence of UniProt Q15126 (Q15126 whole entry): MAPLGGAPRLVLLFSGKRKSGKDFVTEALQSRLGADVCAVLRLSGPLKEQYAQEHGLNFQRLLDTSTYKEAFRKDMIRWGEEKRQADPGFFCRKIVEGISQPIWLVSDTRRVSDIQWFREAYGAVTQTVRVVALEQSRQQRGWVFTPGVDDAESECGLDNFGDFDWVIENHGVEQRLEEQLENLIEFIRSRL
Target,NP40-soluble protein abundance (concentration: 1mM),NP40-soluble protein abundance (concentration: 2mM),NP40-soluble protein abundance (concentration: 4mM),NP40-soluble protein abundance (concentration: 6mM),NP40-soluble protein abundance (concentration: 8mM),NP40-soluble protein abundance (concentration: 10mM)
TMED4 (UniProt Q7Z7H5),1.017 ± 0.0076,0.973 ± 0.026,0.99 ± 0.032,1.02 ± 0.036,1.02 ± 0.025,1 ± 0.038
PCGF5 (UniProt Q86SE9),1.01 ± 0.043,1.01 ± 0.029,1.01 ± 0.065,0.967 ± 0.054,0.974 ± 0.039,0.945 ± 0.036
CAND1 (UniProt Q86VP6),0.971 ± 0.024,0.947 ± 0.03,0.983 ± 0.035,1.01 ± 0.084,1.03 ± 0.044,0.992 ± 0.058
TBRG4 (UniProt Q969Z0),0.984 ± 0.03,0.953 ± 0.033,0.955 ± 0.012,0.959 ± 0.028,0.941 ± 0.022,0.935 ± 0.054
UniProt Q8IWI9|Q8IWI9-3|Q8IWI9-4,1.02 ± 0.023,1.01 ± 0.021,1.01 ± 0.047,0.953 ± 0.014,0.924 ± 0.029,0.944 ± 0.046
UniProt Q8WUQ7|Q8WUQ7-2,1.05 ± 0.027,1.05 ± 0.027,1.09 ± 0.03,1.06 ± 0.023,1.06 ± 0.031,1.11 ± 0.063
UniProt Q5T011|Q5T011-5,0.882 ± 0.14,0.91 ± 0.071,0.912 ± 0.076,0.864 ± 0.16,0.809 ± 0.045,0.803 ± 0.056
UniProt Q5FWF5,1.01 ± 0.012,1.012 ± 0.0086,1 ± 0.026,1.04 ± 0.035,1.029 ± 7.1e-05,1.06 ± 0.023
UniProt Q5F1R6|Q5F1R6-3,1.044 ± 0.0025,1.12 ± 0.041,1.123 ± 0.0067,1.11 ± 0.066,1.09 ± 0.019,1.11 ± 0.035
LRRC59 (UniProt Q96AG4),1.11 ± 0.048,1.32 ± 0.3,1.13 ± 0.089,1.15 ± 0.028,1.12 ± 0.052,1.19 ± 0.13
UniProt Q5T3F8|H3BLW6,1 ± 0.052,1.06 ± 0.1,1.01 ± 0.038,1.01 ± 0.019,0.985 ± 0.042,1.01 ± 0.049
UniProt Q8TEQ0|Q8TEQ0-2,1.02 ± 0.035,1.03 ± 0.047,1.01 ± 0.029,0.98 ± 0.054,0.969 ± 0.017,0.953 ± 0.021
POLA2 (UniProt Q14181),0.994 ± 0.014,0.974 ± 0.028,1 ± 0.044,1.04 ± 0.03,1.02 ± 0.021,1.03 ± 0.025
UniProt Q8NDV3-2|Q8NDV3-3,0.953 ± 0.039,0.942 ± 0.011,0.928 ± 0.015,0.977 ± 0.0022,0.945 ± 0.025,0.944 ± 0.033
UniProt Q86VR2,0.989 ± 0.0052,0.966 ± 0.024,0.977 ± 0.025,0.976 ± 0.015,0.9994 ± 0.002,0.952 ± 0.01
UniProt Q8WZA9,1.03 ± 0.023,1.08 ± 0.07,1.04 ± 0.059,0.988 ± 0.028,0.981 ± 0.021,0.989 ± 0.067
UniProt Q5H8A4-5,0.979 ± 0.011,0.971 ± 0.019,0.983 ± 0.034,0.92 ± 0.01,0.9558 ± 0.0061,0.952 ± 0.016
UniProt Q15084|Q15084-2|Q15084-3|Q15084-4|Q15084-5,0.949 ± 0.019,0.989 ± 0.021,0.9386 ± 0.0066,0.951 ± 0.032,0.92 ± 0.022,0.94 ± 0.047

Target,NP40-soluble protein abundance (concentration: 1mM),NP40-soluble protein abundance (concentration: 2mM),NP40-soluble protein abundance (concentration: 4mM),NP40-soluble protein abundance (concentration: 6mM),NP40-soluble protein abundance (concentration: 8mM),NP40-soluble protein abundance (concentration: 10mM)
UniProt Q8TB61|Q8TB61-2|Q8TB61-3,0.968 ± 0.041,0.969 ± 0.045,0.965 ± 0.045,0.953 ± 0.034,0.951 ± 0.042,0.989 ± 0.019
UniProt Q15642-2|Q15642-3|Q15642-4|W4VSQ9|M0R0F9,1.09 ± 0.014,1.07 ± 0.036,1.07 ± 0.014,1.04 ± 0.054,1.07 ± 0.025,1.06 ± 0.065
UniProt Q8N3X1|Q8N3X1-2,1.04 ± 0.042,1.12 ± 0.093,1.21 ± 0.11,1.45 ± 0.15,1.49 ± 0.17,1.58 ± 0.24
PMVK (UniProt Q15126),0.948 ± 0.0098,0.931 ± 0.018,0.973 ± 0.045,1.04 ± 0.07,1.04 ± 0.061,1.02 ± 0.052
UniProt Q15390|H0YBZ4|Q15390-2,1.008 ± 0.0075,1.05 ± 0.071,1.01 ± 0.02,1 ± 0.011,0.9719 ± 0.0073,0.989 ± 0.021
THOC7 (UniProt Q6I9Y2),1.29 ± 0.045,1.47 ± 0.2,1.57 ± 0.24,1.73 ± 0.39,1.85 ± 0.47,1.93 ± 0.64
HP1BP3 (UniProt Q5SSJ5),0.963 ± 0.042,1.06 ± 0.063,1.03 ± 0.065,1.16 ± 0.017,1.18 ± 0.069,1.39 ± 0.15
UniProt Q93073|Q93073-2,0.997 ± 0.026,1.01 ± 0.046,0.978 ± 0.039,0.996 ± 0.013,0.972 ± 0.024,0.971 ± 0.027
UniProt Q15365,1.031 ± 0.0057,1.04 ± 0.038,1.04 ± 0.033,1 ± 0.02,1.01 ± 0.014,1.01 ± 0.03
NSDHL (UniProt Q15738),0.968 ± 0.04,0.892 ± 0.058,0.93 ± 0.022,0.953 ± 0.045,0.964 ± 0.036,0.923 ± 0.028
UniProt Q6UN15|Q6UN15-3,1.03 ± 0.024,1.11 ± 0.062,1.059 ± 0.0078,1.07 ± 0.053,1.08 ± 0.034,1.15 ± 0.064
UniProt Q8TEX9|Q8TEX9-2,1.01 ± 0.026,0.974 ± 0.059,0.99 ± 0.017,0.9956 ± 0.0059,1.007 ± 0.0054,0.981 ± 0.025
UniProt Q7L5N7|A0A087X0A3|Q7L5N7-2,0.987 ± 0.031,0.966 ± 0.051,0.979 ± 0.037,0.99 ± 0.035,0.985 ± 0.028,1.01 ± 0.036
UniProt Q6ZRI6|Q6ZRI6-2|H3BMJ2,0.9914 ± 0.0011,1.01 ± 0.044,1.01 ± 0.018,0.992 ± 0.029,1 ± 0.018,0.99766 ± 5.3e-05
ABHD11 (UniProt Q8NFV4),1.02 ± 0.035,1.046 ± 0.0096,1.04 ± 0.023,0.995 ± 0.028,1 ± 0.02,1.01 ± 0.048
NUP210 (UniProt Q8TEM1),0.992 ± 0.025,0.952 ± 0.025,0.975 ± 0.021,0.972 ± 0.037,1.01 ± 0.029,0.986 ± 0.044
EPM2AIP1 (UniProt Q7L775),0.961 ± 0.015,0.94 ± 0.032,0.96 ± 0.025,0.947 ± 0.028,0.9617 ± 0.0055,0.958 ± 0.041

# From the supplement of paper PMC6411743
